Compound activity (PubChem)
Rows were chosen to be rich in hits. Some 1.8% of all compounds tested hit in one or more screens of this group.
Cardio protect – myocardial damage modulation in H9c2 cells | 0.63% of 360,000 active | H9c2 cardiomyocytes, H2O2 injury protection, ATPLite, 2 h | protection from H2O2 cell death, % at 20 µM;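 active means compounds giving at least 50% protection of heart cells from peroxide-induced death in the single-dose screen, raw or plate-pattern-corrected value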;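 further: 0% = DMSO wells with peroxide and 100% = DMSO wells without peroxide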
HDAC3 inhib – blocks human histone deacetylase 3. O15379. recombinant HDAC3, fluorogenic peptide/trypsin coupled, fluorescence. inhibition, % at 8.3 µM. 0.15% of 320,000 active. AID 2718; in the data active means inhibition above about 26%, passing the limit was not always enough
Neddyl block – blocks human cullin neddylation. TR-FRET cullin neddylation, biochemical. 0.58% of 360,000 active. P61081+Q13564. inhibition, % at 25 µM; in the data active means inhibition above about 36%
GRK2 inh – human GRK2 inhibition via aptamer displacement; P25098; 0.59% of 330,000 active; bead flow cytometry, FAM-aptamer displacement from GRK2; inhibition of aptamer binding, % at 10 µM; AID 488847;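 active means inhibition of aptamer binding above 40%, roughly 3 SD of noise, on plates passing a quality check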;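 further: median bead fluorescence of bound FAM aptamer so fluorescent compounds give negative values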
Neddyl conf – cullin neddylation inhibition, confirmation; shares compounds with Neddyl block; TR-FRET cullin neddylation biochemical assay; calls only at 25 µM; 13% of 1,800 active; in the data active means inhibition above about 40%;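 further: neddylation substrate is the cullin 1 ring ligase complex with SKP2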
* hit, by the source's call; i = inactive; ? = inconclusive; . = no result shown; + = active, no number.

SMILES | Cardio protect | HDAC3 inhib | Neddyl block | GRK2 inh | Neddyl conf
Cc1nc2ccc(-c3nc4ccccc4[nH]3)cc2[nH]1 | -22 | -21 | 47* | 2 | i
COc1cccc(/C=C/C(=O)N2CCN(S(=O)(=O)c3ccccc3)CC2)c1 | 0 | . | 41* | . | i
CC(=O)Nc1nonc1-c1nc2ccccc2n1CCC#N | 8 | -9 | 45* | 0 | i
NC(=O)c1cccc(N=Cc2cc(Cl)cc(Cl)c2O)c1 | 48 | . | 38* | . | i
COc1ccccc1C(=O)NC(=O)COc1ccc([N+](=O)[O-])cc1 | 17 | 5 | -28 | 6 | .
CC(C)/C=C/CN1CCCC(N2CCN(c3cccc(Cl)c3)CC2)C1 (stereo unspecified) | 10 | 11 | 1 | 0 | .
COc1cc(/C=C/c2nc(-c3ccccc3O)n[nH]2)cc(OC)c1OC | 66* | . | 27 | 0 | .
Cc1sc2nc(-c3cccnc3)[nH]c(=O)c2c1-c1ccccc1 | -3 | -15 | 42* | 1 | i
O=S(=O)(c1cc(F)ccc1F)N1CCN(c2ncccn2)CC1 | 4 | -5 | 16 | 4 | .
COc1ccc2cc(C(=O)C3CCCN(C(=O)/C=C/c4ccccn4)C3)ccc2c1 (stereo unspecified) | 12 | 2 | 53* | 0 | i
COCCn1c(=O)[nH]c2cc(C(=O)OC)ccc2c1=O | 5 | -12 | 42* | 0 | i
COc1ccccc1N(C(=O)c1snc(C(N)=O)c1N)C(C(=O)NC1CCCC1)c1ccco1 (stereo unspecified) | 2 | -16 | 43* | 0 | +
CCNC(=O)C1(C)CCN1C(=O)CCc1cccc(Cl)c1 (stereo unspecified) | 0 | . | -10 | . | .
S=c1[nH]nc(-c2cc(-c3ccccc3)n[nH]2)n1/N=C/c1ccc(Cl)c(Cl)c1 | -9 | -7 | 83* | 0 | i
Cc1ccc(-c2csc(N3CCN(c4cc5c(cc4Cl)nc(C)n5CCN4CCCCC4)CC3)n2)cc1 | -12 | 10 | 13 | 0 | .
CN1c2ccsc2/C(=N/NC(=O)c2c(F)cccc2F)CS1(=O)=O | 4 | ? | -25 | 1 | .
C/C(=N\NC(=O)C(C)Oc1ccc([N+](=O)[O-])cc1)c1ccccn1 (stereo unspecified) | 50* | 3 | -22 | 1 | .
O=c1[nH]c2ccccc2c2cn(-c3ccccc3)nc12 | -10 | -15 | 42* | 4 | i
Cc1ccc(C)c(C(=O)COC(=O)C(C)N2C(=O)C3C4CCC(C4)C3C2=O)c1 (stereo unspecified) | -8 | 2 | 1 | 5 | .
Cc1ccc2nc(SCC(=O)Nc3cccc(Cl)c3)nc(=O)n2c1 | -7 | 2 | 1 | 1 | .
COC(=O)c1cc(COc2ccc3ccc(=O)oc3c2)c(C)o1 | 16 | -12 | 56* | 0 | +
O=C(CSc1cccc2cccnc12)N1CCCC1 | 47 | -13 | . | 1 | .
Cc1ccn2c(=O)c(C(=O)NCCCN3CCCC3=O)c(O)nc2c1 | 0 | -2 | 48* | 0 | +
NNc1nc2ccccc2c(=O)n1Cc1ccccc1 | 9 | -3 | 41* | 30 | i
O=C(COC(=O)C1(c2cccc(F)c2)CCCC1)NCc1ccc2c(c1)OCO2 | -10 | . | 6 | 2 | .
SMILES | Cardio protect | HDAC3 inhib | Neddyl block | GRK2 inh | Neddyl conf
COc1ccc(-c2cc(-c3ccco3)[nH]c(=O)c2C#N)cc1 | -4 | -1 | 54* | 0 | i
O=C(Nc1ccccc1C(=O)Nc1ccccc1C(=O)NCc1ccco1)c1ccco1 | 52* | -1 | -8 | 5 | .
CC(=O)Nc1ccc(-c2ccnc3c2CC(C)(C(=O)NCCc2ccccc2)O3)cc1 (stereo unspecified) | 7 | . | 17 | . | .
Cc1cc(C)cc(N(C(=O)CNS(=O)(=O)c2ccccc2)C(C(=O)NCc2ccccc2)c2ccc(C)o2)c1 (stereo unspecified) | 13 | -2 | 0 | 0 | .
O=S(=O)(c1ccc(Cl)cc1)N1CCN(c2ccc(N3CCOCC3)nn2)CC1 | 4 | 4 | 43* | 0 | i
COc1ccc(-c2cc(C(=O)Nc3ccc(OC)c(OC)c3)no2)cc1 | -5 | -5 | 40* | 0 | i
O=C(c1cccc(S(=O)(=O)N2CCOCC2)c1)N1CCN(c2ncccn2)CC1 | -2 | . | 6 | . | .
S=c1[nH]nc(-c2ccccc2)n1/N=C/C=C/c1ccco1 | 6 | 7 | -6 | 8 | .
COc1ccc(Cn2cc(C(=O)O)c(=O)c3ccccc32)cc1 | -5 | 2 | 1 | 0 | .
CCCN(CCC)CCCNC(=O)c1cc2c(-c3ccc(OC)c(OC)c3)nn(C)c2s1 | 5 | 3 | 41* | 0 | i
N#C/C(=C\c1ccc(O)c(O)c1)C(=O)N1CCc2ccccc21 | 77* | 8 | -26 | 0 | .
